Compound activity from PubChem.
An excerpt weighted towards active compounds, which were near 6.9% of everything screened.
KB-3-1 tox: kills parental KB-3-1 adenocarcinoma cells; hit rate 1.4% among 400,000; KB-3-1 viability, CellTiter-Glo ATP luminescence, 72 h; Potency, µM (series often up to 46.1 µM), hits mostly cytotoxic; AID 1347075; note: potency is the fitted concentration of half-maximal effect; % is set by controls: 0 for no effect and ±100 for the full control effect; nearly all actives have a fitted effect of over 60% in size
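Parental KB-3-1 viability, qHTS format: 72 h compound exposure, 37 °C; CellTiter-Glo; media-only wells and DMSO plates as controls; concentration-effect fits on corrected data.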
KB-V1 cytotox: kills drug-selected multidrug resistant KB-V1 cells. KB-V1 MDR cells viability, CellTiter-Glo, 72 h. Potency, µM (top dose mostly 46.1 µM), most hits filed as cytotoxic. hit rate 3.4% among 400,000; note: potency is the fitted concentration of half-maximal effect; % is set by controls: 0 for no effect and ±100 for the full control effect; nearly all actives have a fitted effect of over 60% in size
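In this primary screen, KB-V1 cells overexpressing P-gp are incubated with library compounds (lowest to highest concentration) for 72 h at 37 degrees C before a luminescent ATP viability read.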
ASM inhibitor: blocks human secretory acid sphingomyelinase | Potency, µM (highest dose often 57.5 µM), for the others: at the top dose activity change, negative = inhibition, usual class: inhibitors | hit rate 0.006% among 340,000 | P17405 | placental ASM, HMU-PC fluorogenic substrate, 60 min; note: potency is the fitted concentration of half-maximal effect
Target sequence (P17405 47-631 limits assumed): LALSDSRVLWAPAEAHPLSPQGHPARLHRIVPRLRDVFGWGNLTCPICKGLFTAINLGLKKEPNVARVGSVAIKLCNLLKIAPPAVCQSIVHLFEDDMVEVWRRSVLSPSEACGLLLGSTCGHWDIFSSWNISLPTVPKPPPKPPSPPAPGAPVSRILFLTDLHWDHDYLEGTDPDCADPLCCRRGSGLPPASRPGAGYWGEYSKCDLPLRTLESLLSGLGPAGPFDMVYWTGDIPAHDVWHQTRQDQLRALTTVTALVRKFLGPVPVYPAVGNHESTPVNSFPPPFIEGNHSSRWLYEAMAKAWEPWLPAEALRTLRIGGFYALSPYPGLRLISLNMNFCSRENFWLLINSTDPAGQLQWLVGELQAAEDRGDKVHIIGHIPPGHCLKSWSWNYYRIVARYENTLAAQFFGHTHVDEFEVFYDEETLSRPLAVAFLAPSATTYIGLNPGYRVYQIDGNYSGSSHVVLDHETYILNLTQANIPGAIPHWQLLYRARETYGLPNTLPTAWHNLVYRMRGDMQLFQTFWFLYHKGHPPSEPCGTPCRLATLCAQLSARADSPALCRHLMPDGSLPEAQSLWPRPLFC
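Human placenta-derived ASM enzyme was preincubated with compound for 10 minutes at room temperature, then given fluorogenic substrate HMU-PC0 (9 uM final) for 60 minutes at 37 °C; a pH 10 stop preceded fluorescence reading at Ex 386/Em 447 nm.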
Giardia killer: Giardia lamblia killing. hit rate 0.15% among 340,000. Giardia lamblia trophozoite viability. activity change, % at 7.66 µM, hits read low. AID 540267; in the data active = activity change below about -80%; inconclusive = between about -30% and that limit;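 note: parasites exposed to compound for two days anaerobically before the ATP read; % is set by controls: 0 for no effect and ±100 for the full control effect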
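Luminescent ATP signal served as the viability read-out, measured 15-30 min after adding ATP detection reagent to trophozoites that had been incubated with compounds for 48 hrs at 37 deg C anaerobically at 100 cells/well.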
SW480 rerep: inducers of DNA re-replication in SW480 colon cancer cells. SW480 DNA re-replication, Hoechst DNA content imaging, 48 h. hit rate 1.8% among 340,000. Potency, µM (highest dose often 46.1 µM), without a hit: at the highest dose re-replication activation, actives largely listed as activators. AID 624297; note: potency is the fitted concentration of half-maximal effect; % of control where 0% means no effect; nearly all actives have a fitted effect of over 55% in size
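Image-based DNA-content assay: after two days of treatment, nuclei were labelled with the DNA dye Hoechst and imaged, and hits were compounds raising the count of nuclei showing high fluorescence intensity.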
MCF10A rereplic: induces DNA re-replication in MCF 10a normal breast cells; Potency, µM (doses to about 46.1 µM), for inactives: top-dose activity, positive = re-replication, most hits filed as activators; AID 624296; MCF 10A DNA re-replication, Hoechst nuclear intensity, 48 h; hit rate 2.9% among 350,000; note: potency is the fitted concentration of half-maximal effect; % of control where 0% means no effect; nearly all actives have a fitted effect of over 50% in size
* hit, by the source's call; i = inactive; ? = inconclusive; / = no result given; ! = not active in a repeat; [ ] = dose if it differs, or a comment. Unless noted, calls come from the whole dose curve; as a rule, active = well fitted curve in the direction sought with a large enough effect; inconclusive = small, poorly fitted or top-dose-only effect, or another doubt; inactive = no such curve, though single readings can be large; an effect the other way counts as inactive or inconclusive.

SMILES	KB-3-1 tox	KB-V1 cytotox	ASM inhibitor	Giardia killer	SW480 rerep	MCF10A rereplic
Cc1ccc(C(=O)NCc2ccc(N3CCN(C(=O)OC(C)(C)C)CC3)cc2)cc1	i	3.66µM*	1.1%	-12.1	-9.6%	6.9%
COc1cc(SC)ccc1C(=O)NCc1ccccc1	i	20.6µM*	-1.1%	-6.4	-130.5%	2.9%
COc1cc(SC)ccc1C(=O)NCCOc1ccc(C)c(C)c1	i	16.4µM*	-9.0%	12.0	-1.4%	5.4%
COc1ccc(S(=O)(=O)Nc2ccc(Cl)cn2)c(C)c1C	i	23.1µM*	-3.9%	-14.0	-1.9%	-1.5%
Cc1ccc(C(=O)N/N=C\C2CC=CCC2)cc1[N+](=O)[O-] (centres undefined)	i	?	2.1%	7.5	1.6%	-14.5%
O=C(NCc1ccco1)C1CC(c2ccc(Cl)cc2)=NO1 (centres undefined)	i	i	3.0%	-6.6	24.7%	?
COc1cc(CNC(=O)C2CCCCN2S(=O)(=O)c2ccc(F)cc2)cc(OC)c1OC (centres undefined)	i	?	/	/	/	/
COCCNC(=O)CCN1C(=O)c2cccnc2Oc2ccc(C)cc21	i	i	/	/	/	/
CCOC(=O)C1CCCN(S(=O)(=O)c2cc3c4c(c2)CC(=O)N4CCC3)C1 (centres undefined)	i	i	/	/	/	/
CC(C)(C)NC(=O)CSc1nc2ccc(Nc3nc(N4CCOCC4)nc(N4CCOCC4)n3)cc2s1	i	?	?	9.1	8.6%	?
Cc1ccn2c(NC(=O)C(C)(C)Oc3ccc(Cl)cc3)c(-c3cccs3)nc2c1	25.9µM*	i	-19.1%	-5.5	0.4%	?
O=C(Nc1ccc(N2CCN(C(=O)c3ccco3)CC2)c(Cl)c1)c1cc2ccccc2o1	?	i	-5.1%	-19.3	?	9.2µM*
O=C(Cn1cc(S(=O)(=O)N2CCN(c3ccccc3F)CC2)c2ccccc2c1=O)Nc1cccc(C(F)(F)F)c1	i	i	/	/	/	/
N#CCCn1cc(/C=N/O)c(-c2ccc(Cl)cc2)n1	i	i	-0.2%	9.6	1.6%	9.9%
CC(Oc1ccccc1)C(=O)Nc1ccccc1C(=O)OCc1cc(=O)n2nc(C3CC3)sc2n1 (centres undefined)	i	?	/	/	/	/
COc1cc2c(cc1OC)C(c1ccc(Cl)cc1)N(c1cccc(C#N)c1)C(=O)C2 (centres undefined)	i	i	/	/	/	/
N=c1ccn(Cc2ccc(Cl)cc2Cl)cc1	6.51µM*	i	0.4%	-15.8	-3.4%	6.8%
Clc1ccc2[nH]c3c(N4CCC5(CC4)OCCO5)ncnc3c2c1	14.6µM*	16.4µM*	2.9%	-4.7	?	20.6µM*
Cc1ccc(C(=O)NC(=S)Nc2ccccc2N2CCCC2)cc1[N+](=O)[O-]	i	i	18.3%	-9.5	0.1%	2.59µM*
O=C(O)c1ccc2c(=O)n(-c3ccccc3F)c(=S)[nH]c2c1	i	i	18.1%	8.0	-3.8%	-0.7%
Cc1ccsc1C(=O)N1CCCC(CCC(=O)N2CCN(c3ccccn3)CC2)C1 (centres undefined)	i	?	-2.7%	-0.6	-18.1%	6.51µM*
COc1ccc(OC)c(CCNC(=O)c2ccc3c(c2)N(Cc2ccc(C)cc2)CCS3)c1	i	i	/	/	/	/
COc1ccccc1N1CCN(C(=O)c2oc3ccc(F)cc3c2C)CC1	?	?	/	10.4	?	?
Cc1ccc(-n2nc3c(c2NC(=O)c2c(-c4ccccc4Cl)noc2C)CS(=O)(=O)C3)c(C)c1	i	11.6µM*	4.1%	7.5	0.1%	-0.2%
CCOC(=O)C1CCN(C(=O)COC(=O)C23CC4CC(CC(C4)C2)C3)CC1	i	?	4.3%	-15.0	-25.6%	-0.2%
SMILES	KB-3-1 tox	KB-V1 cytotox	ASM inhibitor	Giardia killer	SW480 rerep	MCF10A rereplic
COC(=O)/C(=C\Nc1ccc(Cl)cc1Cl)NC(=O)c1ccc(Cl)cc1Cl	?	?	-2.2%	-19.5	18.8%	11.6µM*
O=c1oc2ccccc2cc1-c1cn2cc(Cc3ccc(F)cc3)sc2n1	0.581µM*	i	/	/	/	/
O=C(CNc1ccc2ccccc2c1)N/N=C/c1cc2ccccc2nc1Cl	i	i	-12.0%	-2.2	-2.4%	18.4µM*
CCOc1ccccc1NC(=O)Cn1cnc2onc(-c3ccc(F)cc3)c2c1=O	i	i	/	/	/	/
Cc1n(Cc2ccccc2)c2cc([N+](=O)[O-])ccc2[n+]1Cc1ccccc1	i	i	-2.6%	19.3	0.8%	-6.3%
COc1ccc(CNC(=O)c2c(C)oc3c2C(=O)c2ccccc2C3=O)cc1	?	i	?	?	20.6µM*	4.61µM*
COc1ccc(S(=O)(=O)N2CCCOC2CNC(=O)C(=O)NCCc2ccco2)cc1C (centres undefined)	6.51µM*	i	5.0%	9.3	18.4µM*	?
O=C(CN1CCC(C(=O)c2ccc3c(c2)OCCO3)CC1)Nc1ccccc1F	i	i	1.5%[11.5 µM]	?	?	11.5%
O=C(COCc1cc(-c2cccs2)on1)N1CCN(c2cccc(Cl)c2)CC1	i	?	/	/	/	/
CCC(=O)N1CCN(c2ccc(OC)cc2[N+](=O)[O-])CC1	i	i	-1.7%	-5.7	-2.8%	0.4%
CC1CCCN(CCCOc2ccc(Cl)cc2Br)C1 (centres undefined)	?	16.4µM*	6.7%	-11.0	5.6%	?
CCOc1ccc(Nc2nc(N)nc(CCl)n2)cc1	13µM*	i	3.2%	-2.2	?	?
Nc1cc(S(=O)(=O)N2CCCCC2)ccc1Oc1ccccc1	i	?	-0.8%	-1.4	-91.9%	4.4%
CCOC(=O)c1ccc(-c2ccc3ncnc(NCc4cccs4)c3c2)o1	?	i	/	/	/	/
CCOC(=O)c1[nH]c(C)c(/C(O)=C2\C(=O)C(=O)N(CCCN3CCOCC3)C2c2cccs2)c1C (centres undefined)	?	?	1.2%	12.8	13µM*	9.2µM*
NCCCNc1ncnc2ccc(-c3ccc4c(c3)OCO4)cc12	?	i	/	/	/	/
Cn1c(SCc2nc3ccccc3[nH]2)nnc1-c1cccs1	i	20.6µM*	8.3%	-14.9	-4.5%	6.5%
CC(C)CC(=O)N1CCN(c2ccc([N+](=O)[O-])cc2Cl)CC1	i	i	-4.8%	-22.8	-2.0%	5.1%
Cc1cc(S(=O)(=O)NCC(c2ccccc2)c2ccccc2)ccc1-n1cnnn1	i	18.4µM*	-2.7%	-4.1	-7.6%	3.7%
O=C(Nc1cccnc1Cl)c1cc2c(s1)-c1ccccc1OC2	i	i	i	15.1	133.7%	18.4µM*
COc1ccc(N(Cc2ccccc2)C(=O)c2ccccc2[N+](=O)[O-])cc1	?	14.6µM*	-0.4%	-16.9	8.9%	3.9%
Cc1ccc(S(=O)(=O)c2cc3c(=O)n4ccccc4nc3n(Cc3ccco3)c2=N)cc1C	i	i	186.7%	2.7	?	?
